Assay results as given in PubChem BioAssay (NCATS).
Records with an inconclusive call do not appear. The source made the active and inactive calls. Calls follow the shape of the dose curve; as a rule, active = well fitted cell-killing curve with a large enough effect; inconclusive = small, poorly fitted or top-dose-only effect, or effect the other way; inactive = flat fitted curve, though single readings scatter.

How the values were obtained:
Assay in all cases: Primary qHTS to identify gynecologic anti-cancer compounds using libraries of approved drugs and bioactive compounds (AID 1345084); also: nearly all actives have a fitted effect of over 55% in size
Settings in all cases: Gynecologic cancer cell panel viability, ATPlite luminescence, 48 h; series mostly up to 57.5 µM
[1] = system: OV90
In short: (§1)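 Cell viability after 48 h drug treatment, ATPlite luminescence readout; five doses.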

[2] = system: PA-1
In short: as §1

[3] = system: SKOV3
In short: as §1

[4] = system: Tov-21-G
In short: as §1

[5] = system: Tov112D
In short: as §1
% is scaled to controls: 0 for no effect and ±100 for the full control effect.

C[C@@H]1CCC2C(C)(C)[C@H](O)CC[C@]2(C)[C@@]12Cc1c(O)cc3c(c1O2)CN(CCO)C3=O (stereo not given in full)
inactive: Potency [1] | Potency [2] | Potency [3] | Potency [4] | Potency [5]

CC(=O)OC[C@@]12[C@H](O)C[C@]3(C)C(=CCC4[C@@]5(C)CC[C@H](O[C@@H]6O[C@H](C(=O)O)[C@@H](O[C@@H]7O[C@H](CO)[C@@H](O)[C@H](O)[C@H]7O)[C@H](O)[C@H]6O[C@@H]6O[C@H](CO)[C@@H](O)[C@H](O)[C@H]6O)[C@](C)(CO)C5CC[C@]43C)[C@@H]1CC(C)(C)[C@@H](OC(C)=O)[C@@H]2O (stereo not given in full)
inactive: activity change, negative = cytotoxicity [1] -1.56% [at 11.6 µM] | activity change, negative = cytotoxicity [2] 0.948% [at 11.6 µM] | activity change, negative = cytotoxicity [3] 8.16% [at 11.6 µM] | activity change, negative = cytotoxicity [4] 2.04% [at 11.6 µM] | activity change, negative = cytotoxicity [5] 1.86% [at 11.6 µM]

CC1(C)CCCC2(C)C1C(O)C=C(CO)C2(O)C(=O)O (stereo not given)
inactive: Potency [1] | Potency [2] | Potency [3] | Potency [4] | Potency [5]

CC(C)c1nc(N(C)S(C)(=O)=O)nc(-c2ccc(F)cc2)c1/C=C/[C@@H](O)C[C@@H](O)CC(=O)O
inactive: Potency [1] | Potency [2] | Potency [3] | Potency [4] | Potency [5]

CCOc1ccc(C(Nc2ccccn2)c2ccc3ccc(C)nc3c2O)cc1C (stereo not given)
inactive: Potency [1] | Potency [2] | Potency [3] | Potency [4] | Potency [5]

C[C@@H]1O[C@@H](O[C@H]2[C@H](O[C@H]3CC[C@@]4(C)C(CC[C@]5(C)C4CC=C4[C@@H]6CC(C)(C)CC[C@]6(C(=O)O)CC[C@]45C)[C@]3(C)CO)OC[C@H](O)[C@@H]2O)[C@H](O)[C@H](O[C@@H]2OC[C@@H](O)[C@H](O)[C@H]2O)[C@H]1O (stereo not given in full)
inactive: activity change, negative = cytotoxicity [1] -5.88% [at 11.6 µM] | activity change, negative = cytotoxicity [2] -2.5% [at 11.6 µM] | activity change, negative = cytotoxicity [3] -0.901% [at 11.6 µM] | activity change, negative = cytotoxicity [4] -4.57% [at 11.6 µM] | activity change, negative = cytotoxicity [5] 4.64% [at 11.6 µM]

CC[C@H](/C=C/[C@@H](C)[C@H]1CC[C@H]2[C@@H]3CC=C4C[C@@H](O)CC[C@]4(C)[C@H]3CC[C@]12C)C(C)C
inactive: activity change, negative = cytotoxicity [1] 2.68% [at 6.55 µM] | activity change, negative = cytotoxicity [2] 2.16% [at 6.55 µM] | activity change, negative = cytotoxicity [3] 8.88% [at 6.55 µM] | activity change, negative = cytotoxicity [4] 16.8% [at 6.55 µM] | activity change, negative = cytotoxicity [5] -1.77% [at 6.55 µM]

CN1C(=O)c2ccccc2-n2c(nc3ccccc3c2=O)[C@@]12O[C@H]2c1ccccc1
inactive: Potency [1] | Potency [2] | Potency [3] | Potency [4] | Potency [5]

COC(=O)c1cc(CN2CCN(C(=N)N)CC2)cc(C(=O)N2CCN(C(=O)c3ccc(C(=N)N)cc3)CC2)c1
inactive: Potency [1] | Potency [2] | Potency [3] | Potency [4] | Potency [5]

COC(=O)C1=CO[C@@H](O[C@@H]2O[C@H](COC(=O)/C=C/c3cc(OC)c(O)c(OC)c3)[C@@H](O)[C@H](O)[C@H]2O)[C@@H]2C(CO)=CC[C@H]12
inactive: Potency [1] | Potency [2] | Potency [3] | Potency [4] | Potency [5]

CC1OC(OC2C(C)OC(OC3C(OC(=O)/C=C/c4ccc(O)cc4)C(CO)OC(OC4(COC(=O)/C=C/c5ccc(O)cc5)OC(CO)C(O)C4O)C3OC3OCC(O)(CO)C3O)C(O)C2O)C(O)C(O)C1O (stereo not given)
inactive: activity change, negative = cytotoxicity [1] 8.76% [at 11.6 µM] | activity change, negative = cytotoxicity [2] -0.866% [at 11.6 µM] | activity change, negative = cytotoxicity [3] 28.4% [at 11.6 µM] | activity change, negative = cytotoxicity [4] 1.37% [at 11.6 µM] | activity change, negative = cytotoxicity [5] -2.2% [at 11.6 µM]

C/C=C/C1=CC2=C(CO1)C(=O)[C@](C)(O)[C@H](OC(=O)c1c(O)cc(OC)c(O)c1C)C2
inactive: Potency [1] | Potency [2] | Potency [3] | Potency [4] | Potency [5]

CC1(C)C(O)CCC2(C)C1C(O)C=C1COC(=O)C12O (stereo not given)
inactive: Potency [1] | Potency [2] | Potency [3] | Potency [4] | Potency [5]

Clc1ccc(CN[C@H]2CCN(c3ncc(Br)cn3)C2)c(Cl)c1
inactive: Potency [1] | Potency [2] | Potency [3] | Potency [4] | Potency [5]

CC(C)C(=O)c1cn(CC(=O)COc2ccc(Oc3ccccc3)cc2)c2ccc(C(=O)O)cc12
inactive: Potency [1] | Potency [2] | Potency [3] | Potency [4] | Potency [5]

CO[C@@]12CC3[C@@H]([C@@H](O)[C@@H](OC(C)=O)C4[C@](C)(COC(C)=O)CCC[C@]34C)[C@@H](C)C1=CC(=O)O2 (stereo not given in full)
inactive: Potency [1] | Potency [2] | Potency [3] | Potency [4] | Potency [5]

CC1OC(OC2C(O)C(C(=O)O)OC(OC3CCC4(C)C(CCC5(C)C4C=CC4=C6CC(C)(C)CC(O)C6(C)CCC45C)C3(C)C)C2OC2OCC(O)C(O)C2O)C(O)C(O)C1O (stereo not given)
inactive: activity change, negative = cytotoxicity [1] 1.31% [at 11.6 µM] | activity change, negative = cytotoxicity [2] 8.55% [at 11.6 µM] | activity change, negative = cytotoxicity [3] 1.68% [at 11.6 µM] | activity change, negative = cytotoxicity [4] 7.57% [at 11.6 µM] | activity change, negative = cytotoxicity [5] 16.2% [at 11.6 µM]

CCC(NC(=O)CC(NC(=O)C(CO)NC(=O)C(CC)NC(=O)c1ccc[nH]1)c1ccccc1)C(=O)O (stereo not given)
inactive: Potency [1] | Potency [2] | Potency [3] | Potency [4] | Potency [5]

CCNC(=O)[C@H]1O[C@H](n2cnc3c(NCC(c4ccccc4)c4ccccc4)nc(C(=O)NCCNC(=O)NC4CCN(c5ccccn5)CC4)nc32)[C@H](O)[C@@H]1O
inactive: Potency [1] | Potency [2] | Potency [3] | Potency [4] | Potency [5]
